This passage reports growth inhibition results from PubChem BioAssay (NCI).

About 79,000 compounds went through this panel and 15% of them were active in at least one assay; those are over-represented in the sample as a whole. Unmarked numbers belong to inactive results. Activity calls are given as the source filed them. Rule as the data show it: active = growth inhibition above about 70%; inactive = the rest.

The nature of test [1]: NCI Yeast Anticancer Drug Screen. Data for the rad50 strain (AID 155).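 Also: 0% = growth of vehicle-only cultures of the same strain.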 The conditions noted are these: S. cerevisiae rad50 strain growth inhibition, hits give high values. In a few lines:
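Yeast carrying a defined DNA repair defect were exposed to test compounds, and growth was compared with vehicle-treated controls to give percent inhibition.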

The nature of test [2]: NCI Yeast Anticancer Drug Screen. Data for the mec2-1 strain (AID 157). The conditions noted are these: S. cerevisiae mec2-1 strain, hits give high values. In outline:
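Compounds were applied to mec2-1 yeast cells. Their growth was then compared with that of vehicle-treated cultures to give growth inhibition.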

Test [3] in a line: NCI Yeast Anticancer Drug Screen. Data for the sgs1 mgt1 strain (AID 161).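 Also: 0% = growth of cultures given vehicle only.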 The conditions noted are these: S. cerevisiae sgs1 mgt1 strain, hits give high values. In a few lines: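 Growth of a repair-deficient yeast mutant was monitored after compound treatment and expressed as inhibition relative to vehicle-treated cultures.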
A short description of test [4]: NCI Yeast Anticancer Drug Screen. Data for the cln2 rad14 strain (AID 165).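 Also: 0% = growth equal to vehicle treated cultures.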 The conditions noted are these: S. cerevisiae cln2 rad14 strain, hits give high values. In outline: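 Strain: cln2 rad14 yeast, altered in cell cycle control and DNA damage repair. Read-out: growth inhibition vs vehicle.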
Test [5] can be described thus: NCI Yeast Anticancer Drug Screen. Data for the bub3 strain (AID 167). To be noted: S. cerevisiae bub3 mutant strain, hits give high values. In a few lines:
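Compounds were applied to a genetically altered yeast strain carrying a cell-cycle control defect. Growth inhibition was scored against vehicle-treated controls.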

Test [6] can be described thus: NCI Yeast Anticancer Drug Screen. Data for the mlh1 rad18 strain (AID 175). The conditions noted are these: S. cerevisiae mlh1 rad18 strain growth inhibition, hits give high values. In a few lines:
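A repair-deficient yeast strain is exposed to test compound, and growth is scored relative to vehicle-treated controls.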

Setting [7] is: at 5.0 µM (retest, dose inferred, filed as 0.5).
[8] abbreviates: at 50.0 µM (retest, dose inferred, filed as 5.0).

As to `Cc1cc(Cl)c2cc(Cc3ccc(Br)cc3)ccc2n1`, the growth inhibition in test [1] (setting [7]) was -3%; in test [1] (setting [8]), 10%; in test [1] (at 50.0 µM) it was 16.5%; in test [2] (setting [7]), -10%; in test [2] (setting [8]), 20%; in test [2] (at 50.0 µM), 36%. In addition, the growth inhibition was 11% in test [3] (setting [7]); 37% in test [3] (setting [8]); 43.9% in test [3] (at 50.0 µM); 1% in test [4] (setting [7]); -1% in test [4] (setting [8]); 50.6% in test [4] (at 50.0 µM). For the same compound, the growth inhibition was 4% in test [5] (setting [7]); 12% in test [5] (setting [8]); 37.6% in test [5] (at 50.0 µM); 15% in test [6] (setting [7]); 15% in test [6] (setting [8]); 55.9% in test [6] (at 50.0 µM).
Turning to `COc1ccc(Cc2ccccc2C(=O)O)c2ccccc12`, the growth inhibition is 97% (active) in test [1] (setting [7]); 96% (active) in test [1] (setting [8]); 99.1% (active) in test [1] (at 50.0 µM); 98% (active) in test [2] (setting [7]); 98% (active) in test [2] (setting [8]); 99.2% (active) in test [2] (at 50.0 µM). The growth inhibition in test [3] (setting [7]) is 97% (active); in test [3] (setting [8]), 99% (active); in test [3] (at 50.0 µM), 99.5% (active); in test [4] (setting [7]), 95% (active); in test [4] (setting [8]), 96% (active); in test [4] (at 50.0 µM), 98.7% (active). Also, the growth inhibition in test [5] (setting [7]) is 96% (active); in test [5] (setting [8]) it was 98% (active); in test [5] (at 50.0 µM) it was 98.9% (active); in test [6] (setting [7]), 97% (active); in test [6] (setting [8]), 98% (active); in test [6] (at 50.0 µM), 99% (active).
`CCc1nc(N)nc(N)c1-c1ccc(N(C)Cc2ccccc2)c([N+](=O)[O-])c1`: the growth inhibition in test [1] (setting [7]) was 10%; in test [1] (setting [8]), -13%; in test [1] (at 50.0 µM), 8.55%; in test [2] (setting [7]), 7%; in test [2] (setting [8]) it was 0%; in test [2] (at 50.0 µM), 22.1%. Further, the growth inhibition was 37% in test [3] (setting [7]); 37% in test [3] (setting [8]); 3.1% in test [3] (at 50.0 µM); 31% in test [4] (setting [7]); 40% in test [4] (setting [8]); 4.05% in test [4] (at 50.0 µM). Moreover, the growth inhibition was 52% in test [5] (setting [7]); 34% in test [5] (setting [8]); 10.1% in test [5] (at 50.0 µM); 8% in test [6] (setting [7]); -6% in test [6] (setting [8]); 14.5% in test [6] (at 50.0 µM).
